Measured values: PubChem BioAssay

Assay: binders of probe aFGF10 on microarray, primary screen, stem cell growth factor project, biochemical, small-molecule microarray, fluorescence 635/667 (AID 1071);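 note: score merges 667 nm spot intensity and signal to noise from triplicate slides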
Conditions: higher = more signal

| SMILES | composite z-score |
| --- | --- |
| C[C@@]1([C@@H](NS(=O)(=O)c2cccc3cccnc23)c2ccc(-c3ccccc3)cc2)C[C@H]1C1CCCCC1 | -0.0733 |
| O=C1O[C@H](c2ccccc2)[C@H](c2ccccc2)N2[C@H]1[C@@H](C(=O)N1CCN(c3ncccn3)CC1)[C@]1(C(=O)Nc3ccc(C#CC4(O)CCCCCC4)cc31)[C@H]2c1ccc(O)cc1 | 1.04 |
| C=CCC(OC(C)=O)[C@@H]1[C@@H](N(Cc2ccc(-c3ccccc3)cc2)C(=O)Cc2ccc(OC)cc2)c2cc(OCCCO)ccc2N1C(=O)c1ccc2ccccc2c1 (stereo partly drawn) | 0.269 |
| O=C(NC1CC1)[C@@H]1c2ccccc2C(=O)N(C2CCCCC2)[C@H]1c1ccc(CO)cc1 | -0.142 |
| COC(=O)[C@@]1(Cc2ccccc2)[C@H]2c3cc(C(=O)N(C)C)n(Cc4nc5ccccc5[nH]4)c3C[C@H]2CN1C(=O)c1ccccc1 | 0.572 |
| C=CCOC(=O)[C@@H]1[C@H]2C(=O)O[C@H](c3ccccc3)[C@H](c3ccccc3)N2[C@H](c2ccc(OCCOC(=O)[C@@H]3C[C@@H]4C(=O)N[C@@H](CC(C)C)C(=O)N4[C@@H]3c3ccc(O)cc3)cc2)[C@@]12C(=O)Nc1ccc(I)cc12 | 0.325 |
| COCCOC(=O)N1C(=O)[C@@]2(c3cc(C#CCNC(N)=O)ccc31)[C@H](C(N)=O)[C@H]1C(=O)O[C@H](c3ccccc3)[C@H](c3ccccc3)N1[C@@H]2c1ccc(O)cc1 | 0.29 |
| C=CCNC(=O)[C@H]1[C@@H]2C(=O)O[C@@H](c3ccccc3)[C@@H](c3ccccc3)N2[C@@H](c2ccc(OCCO)cc2)[C@]12C(=O)Nc1ccc(C#Cc3ccc(OC)cc3)cc12 | 0.705 |
